# HT1080 IDH1KD tx: kills HT-1080 cells with IDH1 knockdown | actives 2% (n = 360,000) | Potency, µM (titrated, usually from 46.1 µM), inactives show at the highest dose activity, negative = toxicity, actives largely listed as cytotoxic | HT-1080 IDH1 knockdown viability, ATP luminescence, 48 h | AID 686971;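 note: potency is the fitted concentration of half-maximal effect; 0% = DMSO wells and -100% = cell-free medium wells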
#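 % activity derives from luminescence (CellTiter-Glo), normalised to DMSO and no-cell wells. HT-1080-IDH1KD cells, 750/well, had 48 h compound exposure at 37 °C.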
# IL-1B inflam inh: blocks inflammasome-driven IL-1 beta release | AID 743279 | actives 4.7% (n = 360,000) | activity change, % at 57.5 µM | THP-1 LPS/ATP IL-1B secretion, AlphaLISA, 16 h; hits give low values; in the data active = activity change below about -50%; inconclusive = mostly about -30% to -49%
#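 THP-1 cells pretreated 1 hr with compounds (up to 57.5 uM final), then stimulated with LPS (250 ng/mL final) plus ATP (1.25 mM final); secreted IL-1B measured by AlphaLISA after 16 hr, decreased signal indicating inhibition.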
# HT1080NT lethal: kills 2HG-producing HT-1080-NT fibrosarcoma cells | Potency, µM (series often up to 46.1 µM), for the others: at the top dose activity, negative = less viability, most hits filed as cytotoxic | HT-1080-NT fibrosarcoma viability, CellTiter-Glo ATP luminescence, 48 h | actives 1.6% (n = 360,000);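 note: NT is the 2HG producing partner of a matched IDH1 knockdown line; potency is the fitted concentration of half-maximal effect; 0% = DMSO-treated cells and -100% = media-only wells without cells; nearly all actives have a fitted effect of over 55% in size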
#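 Toxicity toward the 2HG-producing NT line was scored as %Activity, normalised to DMSO and no-cell wells, from CellTiter-Glo luminescence after 48 hours' treatment.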
# TDP1 cell CPT: growth inhibition of DT40 Tdp1-/-;hTDP1 cells with camptothecin (screen for TDP1 inhibitors); chicken DT40 Tdp1-/-;hTDP1 cells + 20 nM CPT, ATP luminescence, 48 h; Potency, µM (highest dose often 46.2 µM), for the others: at the highest dose activity change, negative = growth inhibition, usual class: inhibitors; actives 12% (n = 420,000); AID 686979; note: potency is the fitted concentration of half-maximal effect; nearly all actives have a fitted effect of over 55% in size
#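 Chicken DT40 Tdp1-/- cells stably complemented with human TDP1 were seeded at 400 cells/well in medium containing 20 nM camptothecin, exposed to pin-transferred compounds, and grown at 37 °C for at least 48 hr. Viability was read as ATP luminescence.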
# TDP1 cell noCPT: qHTS for Inhibitors of human tyrosyl-DNA phosphodiesterase 1 (TDP1): qHTS in cells in absence of CPT. DT40 Tdp1-/- hTDP1 cells, no CPT, ATP luminescence, 48 h. Potency, µM (titrated, usually from 46.2 µM), without a hit: at the highest dose activity change, negative = growth inhibition, usual class: inhibitors. actives 15% (n = 420,000); note: potency is the fitted concentration of half-maximal effect; nearly all actives have a fitted effect of over 55% in size
#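 Seeded 400 DT40-hTDP1 cells/well (vehicle DMSO, no 20 nM CPT); pinned compounds; ≥48 hr at 37 °C; CellTiter-Glo luminescence as viability measure.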
# * hit, by the source's call; i = inactive; ? = inconclusive; . = no result shown. A selection: hits, their analogues and other compounds. The true share with any hit is near 19%. Unless noted, calls come from the whole dose curve; as a rule, active = well fitted curve in the direction sought with a large enough effect; inconclusive = small, poorly fitted or top-dose-only effect, or another doubt; inactive = no such curve, though single readings can be large; an effect the other way counts as inactive or inconclusive. Unless noted, % is set by controls: 0 for no effect and ±100 for the full control effect.
SMILES,HT1080 IDH1KD tx,IL-1B inflam inh,HT1080NT lethal,TDP1 cell CPT,TDP1 cell noCPT
COc1ccc(C2=C(Nc3ccc(C)cc3C)c3ccccc3C2=O)cc1,.,.,.,13µM*,?
O=C(NCc1cccs1)C1CCCN1C(=O)Nc1ccccc1[N+](=O)[O-] (configuration not stated),0%,11,-7%,6%,-13%
COC(=O)c1sccc1S(=O)(=O)N1CCC(n2c(CC3CCCC3)nc3cccnc32)CC1,.,.,.,2%,-15%
Cc1ccc(C(NC(=O)C2CCN(Cc3ccc(Cl)c(Cl)c3)CC2)c2ccccn2)cc1 (configuration not stated),?,.,?,?,1.3µM*
Cc1ccc(Nc2c(-c3ccccc3O)nc3cnccn23)cc1,-10%,?,-10%,?,?
COc1ccc(S(=O)(=O)N(CC(=O)Nc2ccc(S(=O)(=O)N3CCOCC3)cc2)Cc2ccc(F)cc2)cc1,-13%,-21,-11%,21µM*,15µM*
O=C(Nc1ccccc1Cl)N1CCN(c2ccc3nnc(-c4ccc(F)cc4)n3n2)CC1,-9%,-25,-2%,18µM*,16µM*
COc1ccc(Oc2cc(C(F)(F)F)cnc2C(N)=O)cc1,13%,-2,15%,2%,-17%
CCn1cc(/C=C/C(=O)c2ccc(O)cc2)c(C)n1,3%,-81*,7%,1%,0%
O=C(O)c1ccccc1C(=O)c1ccc(Sc2ccc(Cl)cc2)c([N+](=O)[O-])c1,-5%,33,-11%,-12%,-22%
Cn1c2c(c(=O)n(C)c1=O)C(c1ccc(F)cc1)C(C#N)=C(N)O2 (configuration not stated),9%,-69*,10%,13%,3%
O=S(=O)(/N=C(/Nc1cccc2ccccc12)c1ccc(F)cc1)c1ccccc1,-8%,-19,-18%,?,?
COc1cc(C(Nc2ccccn2)c2c(NC(=O)c3ccco3)sc(C)c2C)cc(OC)c1OC (configuration not stated),-1%,-14,-1%,-18%,?
COc1cc(-c2n[nH]c(=S)n2-c2cccc(C(F)(F)F)c2)cc(OC)c1OC,9%,11,9%,-8%,-18%
COC(=O)[C@@H]1CCCN1C(=O)c1c(OC)cc(=O)n2c1CCN(Cc1ccc3c(c1)OCCO3)CC2,.,.,.,-5%,-1%
CCCCc1nc2cc(C(=O)NCCc3c(C)n[nH]c3C)ccc2o1,9%,-3,18%,7%,-1%
Cc1ccc(C(=O)Nc2nnc(NC(=S)Nc3ccccc3)s2)cc1,-20%,-20,-21%,?,21µM*
COc1ccc(/C=N/N=C2/CC(C)(C)Cc3n[nH]c(=O)cc32)cc1,13%,56,19%,?,-4%
C=CCSc1nc2ccccc2c(=O)[nH]1,0%,19,-4%,0%,0%
Cc1ccc(/C=N/NC(=O)Cc2ccc(Cl)cc2)s1,-24%,9,4%,-10%,-8%
CCN(CC)S(=O)(=O)c1ccc(S(=O)(=O)N(CC(=O)Nc2ccccc2)Cc2ccco2)cc1,4%,6,4%,18µM*,?
COc1ccccc1C(=O)Nc1ccc(S(=O)(=O)Nc2ncccn2)cc1,.,.,.,-7%,0%
C[C@@H]1CN([C@@H](C)CO)S(=O)(=O)c2ccc(Br)cc2O[C@H]1CN(C)C(=O)Cc1cccnc1,14%,11,2%,-1%,-3%
COc1ccc(C(CNC(=O)C(=O)NC2CCCC2)N2CCN(C)CC2)cc1 (configuration not stated),13%,10,1%,8%,-22%
O=C(c1ccccc1)N(c1ccccc1)c1ccccc1O,-2%,20,7%,15µM*,16µM*
SMILES,HT1080 IDH1KD tx,IL-1B inflam inh,HT1080NT lethal,TDP1 cell CPT,TDP1 cell noCPT
CCc1ccccc1N(C)C(=O)c1cc2c(=O)oc3ccccc3c2s1,.,.,.,-30%,?
CCOC(=O)c1cnc2c(ccc3ccccc32)c1Nc1ccccc1O,.,.,.,21µM*,?
CCOC(=O)N1CCN(C(=O)CN(c2ccc(C)cc2)S(=O)(=O)c2c(C)noc2C)CC1,9%,14,5%,-20%,-28%
Cc1nn(C)cc1CN1CCCC(C(=O)c2ccc(-c3ccccc3)c(F)c2)C1 (configuration not stated),?,-57*,?,18µM*,18µM*
COc1cc(OCc2ccccc2)c(C(=O)/C=C/c2ccc3c(c2)OCO3)c(OC)c1OC,?,-91*,-30%,?,?
COc1ccc(C2CC(c3cccs3)=NN2C(=O)c2ccccc2)cc1OC (configuration not stated),-6%,-23,-7%,1%,-22%
O=C(NC1CCCCC1)C(c1ccc(F)cc1)N(Cc1ccco1)C(=O)c1ccccn1 (configuration not stated),0%,-8,-6%,0.82µM*,-25%
O=C1Nc2ccccc2C1=O,2%,7,0%,-9%,-12%
CSc1nnc(Cn2c(=O)sc3ccccc32)n1-c1ccccc1,2%,24,0%,21µM*,21µM*
CCOc1ccc(/C=N/Nc2ccccc2)cc1,?,23,?,?,15µM*
CCOC(=O)C1(CCOc2ccccc2)CCN(Cc2ccncc2)CC1,-5%,-20,-13%,?,26µM*
COc1ccc(OC)c(CNc2ccc3c(c2)CCC3)c1,-16%,-27,-8%,?,16µM*
Cc1cc(NC(=O)Nc2cccc3ccccc23)no1,-11%,8,-11%,9.2µM*,?
Cc1oc(-c2ccccc2F)nc1CS(=O)CC(=O)NC(C)C (configuration not stated),.,.,.,6%,4%
Cc1cc(C(C)(C)C)ccc1OCCN1CCCC1,-10%,-8,-16%,-27%,?
COC(=O)c1cccc2c1-c1ccccc1/C2=N\NC(N)=O,-11%,?,-3%,?,15µM*
Cc1ccnc(NC(=O)c2cccc(S(=O)(=O)N3CCCc4ccccc43)c2)c1,-4%,4,-5%,21µM*,21µM*
CC(=O)c1ccc(N2CCN(C(=O)c3ccc(S(=O)(=O)NCc4ccco4)cc3)CC2)cc1,1%,-27,-25%,21µM*,16µM*
Fc1ccc(Br)cc1C1C=C(c2cccnc2)Nc2ncnn21 (configuration not stated),-6%,29,-7%,16µM*,16µM*
Cc1cccc(N2CCN(S(=O)(=O)c3c(C)noc3/C=C/N(C)C)CC2)c1C,7%,8,1%,?,?
COc1ccccc1-c1cnnc(N/N=C/c2ccc(-c3cccc(Br)c3)o2)n1,4%,-22,11%,15µM*,23µM*
CC(C)CCOc1ccc(Oc2nc(N(C)C)nc(N(C)C)n2)nn1,.,.,.,18µM*,?
O=C(Nc1cc2c3c(c1)CC(=O)N3CCC2)C1CCCCC1,-14%,-2,-2%,9%,2%
COc1cccc(C(=O)Nc2ccc(C(=O)OCc3cc(=O)n4nc(C5CC5)sc4n3)cc2)c1,.,.,.,-7%,-14%

# Compound activity (PubChem)
